# Data from the supplement of paper PMC6555819.
# Tests used:
# Test in all cases: PBM binding z-score (relative to random genomic background probes); higher = stronger binding; sequences stand for … in GC…GCGATTGACAGCGTAGAATGAAGG
# [1] = tested on: PPARg:RXRa DBDmut IVT, anti-RXR (DBD mutation: RXRa K156A/R161A, NR concentration 270 nM, RXRa partner concentration 90 nM)
# How it was run: (§1)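 Regression normalization was applied to scanned fluorescence from custom Agilent 4×180K protein-binding microarrays. Before scanning, arrays were incubated 1 h with ligand-free nuclear receptor dimers, and binding was detected with antibodies against each partner (one per run). Binding z-scores use the random background probes as reference.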
# [2] = tested on: PPARg:RXRa IVT, anti-PPARg (NR concentration 270 nM, RXRa partner concentration 90 nM)
# How it was run: as §1
# [3] = tested on: PPARg DBDmut:RXRa IVT, anti-PPARg (DBD mutation: PPARg1 K132A/R137A, NR concentration 270 nM, RXRa partner concentration 90 nM)
# How it was run: as §1
# [4] = tested on: PPARg DBDmut IVT, anti-PPARg (DBD mutation: PPARg1 K132A/R137A, NR concentration 270 nM)
# How it was run: as §1
# [5] = tested on: PPARg homodimer (NR concentration 180 nM)
# How it was run: as §1
# [6] = tested on: PXR:RXRa (NR concentration 270 nM, RXRa partner concentration 90 nM)
# How it was run: as §1
# [7] = tested on: PXR homodimer (NR concentration 270 nM)
# How it was run: as §1
# [8] = tested on: RARa:RXR (NR concentration 270 nM, RXRa partner concentration 90 nM)
# How it was run: as §1
# [9] = tested on: RARa homodimer (NR concentration 270 nM)
# How it was run: as §1
# [10] = tested on: RARb:RXRa (NR concentration 270 nM, RXRa partner concentration 90 nM)
# How it was run: as §1
# [11] = tested on: RARb homodimer (NR concentration 270 nM)
# How it was run: as §1
# [12] = tested on: RARg:RXRa (NR concentration 270 nM, RXRa partner concentration 90 nM)
# How it was run: as §1
# [13] = tested on: RARg homodimer (NR concentration 270 nM)
# How it was run: as §1
# [14] = tested on: RXRa DBDmut IVT, anti-RXR (DBD mutation: RXRa K156A/R161A, NR concentration 90 nM)
# How it was run: as §1
# [15] = tested on: RXRa homodimer (NR concentration 180 nM)
# How it was run: as §1
# [16] = tested on: THRa:RXRa (NR concentration 90 nM, RXRa partner concentration 90 nM)
# How it was run: as §1
# [17] = tested on: THRa homodimer (NR concentration 90 nM)
# How it was run: as §1
# [18] = tested on: VDR homodimer (NR concentration 270 nM)
# How it was run: as §1
Sequence,PBM binding z-score [1],PBM binding z-score [2],PBM binding z-score [3],PBM binding z-score [4],PBM binding z-score [5],PBM binding z-score [6],PBM binding z-score [7],PBM binding z-score [8],PBM binding z-score [9],PBM binding z-score [10],PBM binding z-score [11],PBM binding z-score [12],PBM binding z-score [13],PBM binding z-score [14],PBM binding z-score [15],PBM binding z-score [16],PBM binding z-score [17],PBM binding z-score [18]
AGAATGAGGTTACCAAAGATGAGGGAAACGCTTG,3.67,3.1,1.29,0.621,0.657,1,0.117,1.79,0.142,2.14,0.76,1.85,1.54,1.22,2.43,2.55,0.977,0.767
CGAACTAGGTCATCCTGGACAGTGAATACATTGA,8.23,8.04,1.58,0.831,1.83,1.3,-0.0548,2.02,0.627,3.58,2.86,3.82,4.56,2.37,2.67,2.89,1.35,1.5
TTTCGGAGGACACGAAGGTCAGAGCTTTCCAGAG,0.209,1.38,-0.89,-0.892,1.79,2.42,1.37,2.56,0.837,3.51,3.81,3.45,4.21,0.363,2.22,3.06,1.45,1.86
AGATGTAGGTTATCGGGTCATTCAGTTTGCGCAT,7.36,7.13,2.95,1.82,2.53,4.02,7.55,4.01,1.35,2.73,3.17,3.19,2.6,1.75,3.47,3.46,2.87,3.92
CGTCCAAGGACAGAGAGGTCAGTGAATGCCGAGT,0.0804,0.561,-0.629,-1.01,1.79,3.01,3.16,2.48,0.679,3.33,4,3.21,3.98,1.29,2.11,3.27,1.69,2.7
ATCTCAAGGTAAAGTTCAGTGAAAGATCGATAGA,0.17,1.36,1.42,1.27,1.71,2.26,2.1,1.78,1.65,2.97,2.72,2.43,2.96,1.69,1.76,1.78,0.667,2.24
CCTTACGGGTCAAGATTATAGCACGGGTGGTACG,1.74,2.81,-0.14,0.0306,2.2,2.85,-0.0377,4.07,1.11,3.98,2.79,4.4,4.24,0.558,5.02,2.02,0.000143,0.658
CGAACGAGGGCATGATTTGATAGCAAATGCCGAT,2.59,1.81,-0.0165,-0.269,-0.834,0.0992,-0.377,0.0639,-0.507,1.78,0.522,0.771,1.19,1.99,0.631,0.985,-0.278,0.561
CAAACTATGTCACAGAGGTCAAAGTCCGTGCGTA,5.08,5.55,0.905,0.872,3.02,5.88,3.31,5.97,1.58,4.19,4.82,5.68,5.01,2.12,6.58,3.83,1.89,4.59
GGAACGAGGGCAAGTTGATAGCCGAGTTTGATGG,3.6,2.74,-0.528,-0.707,0.106,0.822,0.247,0.442,-0.485,2.88,1.56,1.84,2.12,2.37,0.956,1.22,-0.266,1.92
CGTCCAAGGTCAATGCTAGGTCAGTCAAAGCATT,3.29,3.92,0.558,-0.362,4.74,4.84,1.29,5.75,1.17,5.36,5.08,7.7,6.73,3.62,5.82,4.52,2.99,3.23
ATCGCTAGGTAAGACTCAGTTCAGTGAAGAACGC,-0.311,-0.264,-0.423,-0.364,-0.443,0.322,0.471,-0.577,-0.519,-0.283,-0.147,-0.35,-0.262,-0.408,-0.428,0.249,-0.192,0.334
TCAGACAGGTGAAGGTAACTCACGTACGCAGTCG,2.67,1.17,0.022,-0.274,0.847,0.479,-0.00874,0.651,0.536,1.07,0.616,0.706,0.586,1.3,0.939,0.624,0.0497,-0.22
CGTCCAAGGACATAGGAGGTCAGTGAAGACAGAT,0.24,1.36,-0.861,-1.72,1.48,2.07,0.81,2.11,0.692,2.76,3.17,2.46,3.05,0.749,1.64,3.54,1.83,1.48
